About 14,000 (4.5%) of roughly 310,000 compounds showed an effect of 50% or more. Effects have a minus sign here. Only a selection was taken, and strong results are over-represented in it overall.
These compounds were tested against human ether-à-go-go-related gene (hERG) potassium channel (human, UniProt Q12809) (assay: primary screen, population patch clamp on CHO cells stably expressing hERG; higher = less effect of the substance).
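Also: peak tail current of the secondary pulse compared with the same well before compound.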

Chain of human ether-à-go-go-related gene (hERG) potassium channel (Q12809 whole entry, looked up): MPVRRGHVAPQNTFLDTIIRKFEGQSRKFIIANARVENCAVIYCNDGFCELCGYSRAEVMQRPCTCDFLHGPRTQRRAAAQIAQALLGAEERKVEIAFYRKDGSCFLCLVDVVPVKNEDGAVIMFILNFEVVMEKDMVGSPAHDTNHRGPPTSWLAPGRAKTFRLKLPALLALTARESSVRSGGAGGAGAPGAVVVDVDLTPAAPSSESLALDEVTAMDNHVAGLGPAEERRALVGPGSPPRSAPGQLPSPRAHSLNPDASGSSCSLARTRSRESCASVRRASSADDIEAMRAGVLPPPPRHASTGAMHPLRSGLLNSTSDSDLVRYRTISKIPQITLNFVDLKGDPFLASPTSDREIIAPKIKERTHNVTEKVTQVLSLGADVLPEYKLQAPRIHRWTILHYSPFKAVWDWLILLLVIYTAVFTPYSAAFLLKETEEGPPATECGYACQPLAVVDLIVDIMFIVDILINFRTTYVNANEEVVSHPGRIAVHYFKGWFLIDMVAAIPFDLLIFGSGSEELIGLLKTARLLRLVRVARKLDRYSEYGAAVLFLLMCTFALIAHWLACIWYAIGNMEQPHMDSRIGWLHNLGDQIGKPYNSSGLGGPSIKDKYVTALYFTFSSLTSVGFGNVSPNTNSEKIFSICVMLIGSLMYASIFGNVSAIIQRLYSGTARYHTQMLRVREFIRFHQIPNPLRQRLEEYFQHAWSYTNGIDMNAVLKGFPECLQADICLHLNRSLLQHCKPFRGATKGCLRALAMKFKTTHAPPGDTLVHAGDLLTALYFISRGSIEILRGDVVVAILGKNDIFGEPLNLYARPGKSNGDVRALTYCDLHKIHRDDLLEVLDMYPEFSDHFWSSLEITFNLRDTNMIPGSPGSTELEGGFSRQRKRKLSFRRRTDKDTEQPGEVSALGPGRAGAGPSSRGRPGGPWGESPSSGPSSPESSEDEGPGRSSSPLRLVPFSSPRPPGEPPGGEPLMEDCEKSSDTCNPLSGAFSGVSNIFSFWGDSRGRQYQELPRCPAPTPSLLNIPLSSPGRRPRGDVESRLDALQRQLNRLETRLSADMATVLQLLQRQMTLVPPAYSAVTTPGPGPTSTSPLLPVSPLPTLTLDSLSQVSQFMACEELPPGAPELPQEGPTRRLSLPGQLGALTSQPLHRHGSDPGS

Row | Structure (SMILES) | hERG current change (%, negative = inhibition) at 10uM
1 | CN(CCOc1ccccc1)C(=O)C1CCC(=O)N(CCCN2CCCC2=O)C1 (centres unmarked) | 27.5%
2 | CCN(CC(=O)Nc1cc(OC)ccc1OC)Cc1nc2ccccc2c(=O)[nH]1 | -8.33%
3 | Cc1ccc(CN2CCN(C(=O)CCN3C(=O)c4ccccc4C3=O)CC2)cc1 | -55.4%
4 | COc1cccc(CNCCO)c1OCc1ccccc1Cl.Cl | -8.68%
5 | CCCN(CCC)CCCNC(=O)c1cc2cc3ccc(OC)cc3nc2o1 | -52.8%
6 | CCOC(=O)C1(CCOc2ccccc2)CCN(Cc2ccc(COC)o2)CC1 | -63.7%
7 | O=C(O)C1=C[C@H](c2ccc(F)cc2)C[C@H](OCc2ccc(CO)cc2)O1 | 4.49%
8 | CCOC(=O)c1nn(-c2cccc(C)c2)c2nnc(Cc3ccc(C)cc3)c(=O)n12 | -16.1%
9 | CCCCC(=O)Nc1ccc(C(=O)N2CCN(C)CC2)cc1 | 6.41%
10 | CCc1ccccc1NC(=S)NC1CC2CCC(C1)N2Cc1ccc(F)cc1 (centres unmarked) | -42%
11 | COc1ccc(S(=O)(=O)N2CCC3(CC2)OCCN3S(=O)(=O)c2ccccc2)cc1OC | 0.907%
12 | CCOc1cc(CNCCO)ccc1OCC(=O)NC(C)(C)C.Cl | 15.7%
13 | CCC1CCCCN1S(=O)(=O)c1ccc2[nH]c(=O)ccc2c1 (centres unmarked) | -60.1%
14 | CC(C)=CC(=O)N1CCCC(N2CCN(c3ccccc3C)CC2)C1 (centres unmarked) | -16%
15 | COc1ccc(/C(C)=N/NC(=O)C(NC(=O)c2ccccc2)c2n[nH]c(=O)c3ccccc23)c(OC)c1 (centres unmarked) | 4.11%
16 | CC1CCCCN1C(=O)C1CCN(c2nc(-c3ccccc3)nc3c2CCC3)CC1 (centres unmarked) | -42.4%
17 | O=C(c1ccc(Cl)cc1)N1CCCOC1 | 15.2%
18 | Cc1cccc2[nH]c3c(N4CCN(C(=O)c5ccco5)CC4)ncnc3c12 | -27%
19 | CCN1CCN(C(=S)Nc2ccc3nc(N4CCN(C)CC4)cc(C)c3c2)CC1 | -2.94%
20 | O=S(=O)(Nc1ccc(-c2nnc(SCc3ccc(Cl)cc3)o2)cc1)c1ccccc1 | 17.8%
21 | CN(C)c1ccc(-c2nc3ccccc3n2C)cc1 | -49.9%
22 | NC(=O)c1c(-c2cccs2)csc1N | 3.94%
23 | CCCn1c(CN2CCN(C(=O)OCC)CC2)nc2cc([N+](=O)[O-])ccc21 | -64%
24 | COc1ccc(Nc2nc(C)cc(C)n2)cc1Cl.Cl | 0.588%
25 | CC(C)OC(=O)CSc1nnc(COc2ccc([N+](=O)[O-])cc2)n1C | -69.9%
26 | CC1Cc2ccccc2N1CC(=O)Nc1ccc(S(N)(=O)=O)cc1 (centres unmarked) | -6.21%
